FXIa inh: blocks human coagulation factor XIa activity. purified human FXIa, fluorogenic AMC substrate cleavage. inhibition, % at 10 µM. 33,000 tested, 0.3% active. AID 687;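 active = inhibition above 40% in the primary screen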;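 note: 0% = enzyme without compound and 100% = blank wells lacking enzyme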
Target sequence (P03951 19-387 limits assumed): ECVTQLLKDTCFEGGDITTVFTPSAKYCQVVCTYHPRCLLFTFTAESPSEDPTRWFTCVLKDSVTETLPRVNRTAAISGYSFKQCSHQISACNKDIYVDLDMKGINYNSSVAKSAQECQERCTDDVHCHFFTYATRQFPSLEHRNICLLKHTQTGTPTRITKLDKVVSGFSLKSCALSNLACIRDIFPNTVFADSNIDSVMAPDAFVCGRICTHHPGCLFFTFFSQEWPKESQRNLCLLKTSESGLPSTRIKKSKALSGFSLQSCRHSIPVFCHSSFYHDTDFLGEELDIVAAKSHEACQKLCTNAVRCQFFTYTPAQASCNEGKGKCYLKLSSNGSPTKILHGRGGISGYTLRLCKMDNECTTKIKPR
Target sequence (P03951 388-625 limits assumed): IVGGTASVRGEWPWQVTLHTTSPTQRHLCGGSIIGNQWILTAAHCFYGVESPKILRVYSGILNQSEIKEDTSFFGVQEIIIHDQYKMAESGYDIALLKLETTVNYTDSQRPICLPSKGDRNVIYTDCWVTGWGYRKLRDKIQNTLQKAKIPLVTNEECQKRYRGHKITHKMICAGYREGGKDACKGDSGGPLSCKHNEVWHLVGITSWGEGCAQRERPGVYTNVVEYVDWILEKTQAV
FXIIa inh: inhibitors of human coagulation factor XIIa; P00748; purified human FXIIa, AMC substrate fluorescence, 2 h; inhibition, % at 10 µM; 33,000 tested, 0.2% active; AID 701; in the data active = inhibition above about 30%;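 note: 0% = enzyme with vehicle only and 100% = no enzyme blank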
An asterisk follows results filed as active. The list is not random: actives were taken first. Their share in the collection is about 0.33%.

SMILES	FXIa inh	FXIIa inh
O=C1c2ccccc2C(=O)N1CC1CCCO1 (configuration not stated)	2	11
CCOc1ccc(-n2nc3c(-n4ncc(C#N)c4N)nnc(C)c3c2C)cc1	4	2
CCc1ccc(CC2S/C(=C(\C#N)C(C)=O)NC2=O)cc1 (configuration not stated)	49*	7
CC(=O)Oc1cc(OC(C)=O)c2c(C)cc(=O)oc2c1	-4	-1
COc1cccc(-c2nc3ccccc3c(=O)o2)c1	-2	30*
O=C(CSc1ncn[nH]1)NCCOc1ccccc1	-2	-1
CN(CC(=O)O/N=C(\N)c1ccc([N+](=O)[O-])cc1)S(=O)(=O)c1ccccc1	33	-13
CCOc1ccc2c(c1)C(c1ccccc1)=NNC(c1ccccc1)=N2	6	20
N#Cc1c(Sc2ncc(C(F)(F)F)cc2Cl)nsc1C/C=N\OCc1c(F)cccc1Cl	16	-15
O=C(COc1ccc2ccccc2c1)Nc1ccc(S(=O)(=O)N2CCCCCC2)cc1	3	-18
CCOC(=O)C(C(C)=O)C(c1ccc(OCCC(C)C)cc1)C(C(C)=O)C(=O)OCC (configuration not stated)	-2	8
CCN(CC)S(=O)(=O)c1csc(C(=O)OCC(=O)c2ccccc2)c1	-2	1
CC1=CCC(C(=O)O)(C(=O)N/N=C/c2cccs2)C(c2ccc([N+](=O)[O-])cc2)C1 (configuration not stated)	-6	10
Cc1ccc(NC(=O)CCn2cccc2)cc1	44*	3
Cc1c(NC(=O)c2cc(C3CC3)on2)c(=O)n(-c2ccccc2)n1C	2	4
COc1ccc(S(=O)(=O)N2CCC(C(=O)NC3CC3)CC2)cc1Cl	-1	-1
C=CCn1c(Cc2cccs2)nnc1SC/C=C/c1ccccc1	-6	-2
CN(C)CCCn1c(-c2ccccc2)nc(=S)c2c1CCCC2	-13	8
CC1(c2cc(C(F)(F)F)n3nc(C(=O)O)cc3n2)CC1	-3	3
O=C(NC1(C(F)(F)F)C(=O)Nc2c1c(=O)[nH]c(=O)n2-c1ccccc1)c1ccncc1 (configuration not stated)	1	10
COc1ccc(S(=O)(=O)NCCC(C)C)cc1C	-2	13
Cc1cccc(OCC(=O)O/N=C(\N)Cc2ccc(Cl)cc2)c1	15	-8
O=C(Oc1nsnc1N1CCOCC1)c1ccccc1	66*	63*
Cn1c(=O)c(NCCc2ccccc2)c2c3c(cccc31)C(=O)c1ccccc1-2	19	-11
CCOc1cc(C(=S)N2CCCCC2)ccc1OCC(=O)NCc1ccccc1	-2	8
SMILES	FXIa inh	FXIIa inh
CC(=O)Oc1ccc2c(C)cc(=O)oc2c1	6	32*
COC(=O)CSc1nnc(C)n1-c1cccc(OC)c1	43*	1
COc1ccc(-c2nn(C)c(=O)c3ccccc23)cc1NC(=O)Cn1nc(-c2ccccc2)c2ccccc2c1=O	-5	1
Cc1ccc2c(c1)SC1=NC(c3ccccc3)(C(F)(F)F)NC(=O)N12 (configuration not stated)	-8	17
COc1cc(OC)cc(-c2nc3ccccc3c(=O)o2)c1	-4	15
CCc1ccc(NC(=O)Cn2nc(C(F)(F)F)c3c2CCC3)cc1	44*	2
O=C(NCc1ccccc1)C1CCCN(S(=O)(=O)c2cccc3nonc23)C1 (configuration not stated)	61*	9
CC1CCCC(C)N1C(=O)COC(=O)c1ccc(O)cc1 (configuration not stated)	-1	6
COC(=O)c1ccc(NC(=O)c2ccccc2SC)cc1	1	7
N#Cc1cc2c(nc1SCC(=O)Nc1sc3c(c1C#N)CCC3)CCCCCC2	-5	7
CCOC(=O)c1sc2ccc(S(=O)(=O)N3CC(C)CC(C)C3)cc2c1N (configuration not stated)	14	-11
O=C(NCc1ccccn1)c1cn(CCc2ccccc2)nn1	3	31*
Cc1ccc(C(=O)n2nc(-c3cccnc3)nc2N)cc1	42*	92*
CCn1nc(CC(=O)Nc2nnc(CC(=O)N3CCCC3)s2)c2ccccc2c1=O	66*	-15
Cc1cc(OC(=O)c2ccco2)c2c(C)cc(=O)oc2c1	44*	31*
OCCCn1c(-c2ccccc2)nc(=S)c2c1CCCC2	43*	7
CCOc1ccc(C(O)C(CN2CCOCC2)c2ccccc2)cc1 (configuration not stated)	26	-15
O=C(c1ccc(F)cc1)N1CCN(C(=O)c2cccnc2)CC1	50*	10
CC(C)OCCCNS(=O)(=O)c1ccc2ccccc2c1	2	14
O=S(=O)(Nc1cccc2nsnc12)c1ccccc1	48*	8
CC1=C(C(=O)OC(C)C)C(c2coc3ccccc3c2=O)C2=C(CCCC2=O)N1 (configuration not stated)	50*	7
Cc1c(NC(=O)c2cc3ccccc3o2)c(=O)n(-c2ccccc2)n1C	57*	7
Cc1ccc(NC(=O)CCn2cccc2)cc1C	-5	6
O=C(c1ccccc1)N1CCN(C(=O)c2ccccc2)CC1	-1	3
Cc1ccc(-c2nnc(SCC(=O)N3CCOCC3)nc2-c2ccc(C)cc2)cc1	5	4
SMILES	FXIa inh	FXIIa inh
CCN(CC)S(=O)(=O)c1ccc(C(=O)N2CCCCC2)cc1	-8	-3
Cc1ccc(C2=[N+]([O-])C3(CCCCC/C3=N\NC(N)=S)N(O)C2(C)C)o1 (configuration not stated)	12	3
O=C(O)c1ccccc1-c1ccccc1C(=O)NCCCO	5	7
O=C(NCCc1csc(-c2ccc(C(F)(F)F)cc2)n1)c1cccs1	3	1
O=C(C1CCCCC1)N1CCCC(c2nc3c(nnn3Cc3ccccc3)c(=O)[nH]2)C1 (configuration not stated)	0	-13
O=c1nc(-c2ccccc2)c2cc(Cl)ccc2[nH]1	103*	-16
COc1ccc2c(=O)cc(-c3ccccc3)n(C)c2c1	105*	-13
CCn1nc(CC(=O)Nc2nnc(CC(=O)N3CCOCC3)s2)c2ccccc2c1=O	-5	5
COc1ccc(S(=O)(=O)NCCc2csc(-c3cccnc3)n2)cc1	4	3
CC(=O)Oc1cc2oc(=O)cc(C)c2cc1OC(C)=O	0	-1
COC(=O)c1sc(NC(=O)CSc2nncs2)c(C(=O)OC)c1C	-7	4
Cc1cc(=O)n2[nH]cc(C(=O)O)c2n1	1	-14
CCOc1cccc2cc(C(N)=O)c(=NCc3ccccc3)oc12	52*	-8
CCOC(=O)c1c(NS(C)(=O)=O)sc2c1CCC(C)C2 (configuration not stated)	-5	7
O=C(Oc1cccc2cccnc12)c1ccco1	-5	10
COc1ccc(OCC(=O)Nc2cc(-c3nn(C)c(=O)c4ccccc34)ccc2OC)cc1	42*	11
Cc1ccccc1C(=O)NC1CCN(C(=O)N(c2ccccc2)c2ccccc2)CC1	21	18
CC1=CC(=O)C(C(C)C)=C/C1=N/OC(=O)c1cccc([N+](=O)[O-])c1	7	-2
COc1ccc(C2=[N+]([O-])C(C)(C)N(O)C2C)cc1 (configuration not stated)	3	1

Source: PubChem BioAssay (PCMD)
